Results taken from PubChem BioAssay (Tox21).
“And” between values parts separate entries of the source, which are not always exact repeats. Equal values may be shown once. Records with an inconclusive call do not appear. A call without a number means that no potency is given here. Where a structure was tested more than once in an assay, its records may differ in their call. The source made the active and inactive calls. Unless noted, calls follow the shape of the full dose curve.

Key:
[1] = Nuclear factor erythroid 2-related factor 2/antioxidant responsive element (Nrf2/ARE) small molecule agonists: qHTS cell viability counter screen in human keratinocytes (AID 1919968; active = well fitted curve in the direction sought with a large enough effect in the repeat runs; an effect the other way counts as inactive or inconclusive; also: nearly all actives have a fitted effect of over 55% in size; also: potency is read from the fitted curve at half-maximal effect)
Outline: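 KeratinoSens cells (HaCaT keratinocytes stably carrying an ARE-luciferase reporter) were seeded at 1,500 cells/well and rested 5 h at 37 C/5% CO2. They were then exposed to compounds in DMSO for 23 h. Viability was read by CellTiter-Fluor fluorescence after 1 h.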

[2] = Nuclear factor erythroid 2-related factor 2/antioxidant responsive element (Nrf2/ARE) small molecule agonists: luciferase reporter gene qHTS assay in human keratinocytes (AID 1919969); also: nearly all actives have a fitted effect of over 35% in size; also: potency is read from the fitted curve at half-maximal effect
[3] = target: Gonadotropin-releasing hormone receptor (Homo sapiens) (UniProt P30968); test: Human gonadotropin-releasing hormone receptor (GnRHR) small molecule agonists, calcium flux assay in GnRHR-HEK293 cells (AID 1920063); also: nearly all actives have a fitted effect of over 35% in size
Outline: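 HEK293 cells stably expressing human GnRHR were plated 18 h at 37 °C, loaded with calcium dye 1 h at 37 °C, then given compound in agonist mode; fluorescence (Ex/Em 480/540) read kinetically for 3 min at 1 s intervals.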

[4] = target: KiSS-1 receptor (Homo sapiens) (UniProt Q969F8); test: Human kisspeptin (KISS1R) small molecule agonists, calcium flux assay in KISS1R-HEK293 cells (AID 1920064; active = well fitted curve in the direction sought with a large enough effect in the repeat runs; an effect the other way counts as inactive or inconclusive)
Outline: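 HEK293 cells stably expressing human KISS1R were plated 18 h at 37 °C, loaded with calcium dye for 1 h at 37 °C, then given compound by pin tool. Fluorescence (Ex/Em 480/540) was read kinetically for 3 min.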

[5] = G protein-coupled receptor (GPCR) small molecule agonists, calcium flux assay: HEK293 wild type cell line counter screen (AID 1920065)
Outline: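 Cells were plated and cultured 18 h at 37 C/5% CO2, then loaded with calcium dye for 1 h at 37 C. Compounds in DMSO were pin-transferred in agonist mode, and fluorescence (Ex/Em 480/540) was read kinetically for 3 min at 1 s intervals.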

[6] = p53 small molecule agonists, cell-based qHTS assay with human liver microsomes: qHTS cell viability counter screen (AID 1963579); also: nearly all actives have a fitted effect of over 45% in size
Outline: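 Metabolically activated exposure: compounds, human liver microsomes and NADPH (0.5 mg/mL final apiece) were added to p53RE-bla cells seeded 5 h earlier, left 16 h at 37 C, and then assessed for viability by CellTiter-Glo luminescence.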

[7] = p53 small molecule agonists, cell-based qHTS assay with rat liver microsomes: qHTS cell viability counter screen (AID 1963580); also: nearly all actives have a fitted effect of over 45% in size
Outline: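 Viability is assessed in parallel with the p53 reporter read: HCT-116 p53RE-bla cells receive compounds plus rat microsomes and NADPH (0.5 mg/mL final apiece), incubate 16 h at 37 C, and then CellTiter-Glo luminescence is recorded.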

[8] = target: 5-hydroxytryptamine receptor 2A (Homo sapiens) (UniProt P28223); test: 5-hydroxytryptamine receptor 2A (HTR2A) small molecule antagonists, cell-based qHTS assay (AID 1963586); also: nearly all actives have a fitted effect of over 45% in size; also: potency is read from the fitted curve at half-maximal effect
Outline: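 Antagonist-mode intracellular calcium assay: DOI (4 nM) added after 5 min compound pre-incubation at room temperature to dye-loaded HTR2A-CHO cells. Fluorescence followed for 3 min, sampled every second.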

[9] = target: 5-hydroxytryptamine receptor 2A (Homo sapiens) (UniProt P28223); test: 5-hydroxytryptamine receptor 2A (HTR2A) small molecule agonists, cell-based qHTS assay (AID 1963587); also: nearly all actives have a fitted effect of over 30% in size; also: potency is read from the fitted curve at half-maximal effect
Outline: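 CHO cells stably expressing human HTR2A, plated 18 h, loaded with calcium dye 1 h at 37 C. Agonist mode: compounds added and intracellular calcium fluorescence recorded kinetically for 2 min at 1 sec intervals.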

[10] = target: Muscarinic acetylcholine receptor M1 (Homo sapiens) (UniProt P11229); test: Cholinergic receptor muscarinic 1 (CHRM1) small molecule antagonists, cell-based qHTS assay (AID 1963588); also: nearly all actives have a fitted effect of over 40% in size; also: potency is read from the fitted curve at half-maximal effect
Outline: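 CHRM1-CHO calcium-flux assay, antagonist mode. Cells were seeded 18 h, dye-loaded 1 h at 37 C and given compound for 5 min at RT, then acetylcholine was added at 50nM. FDSS fluorescence was read 3 min; 15 concentrations, three runs.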

[11] = target: Muscarinic acetylcholine receptor M1 (Homo sapiens) (UniProt P11229); test: Cholinergic receptor muscarinic 1 (CHRM1) small molecule agonists, cell-based qHTS assay (AID 1963589); also: nearly all actives have a fitted effect of over 35% in size; also: potency is read from the fitted curve at half-maximal effect
Outline: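 CHO cells stably expressing human CHRM1, seeded 18 h at 37 C/5% CO2, dye-loaded 1 h at 37 C, then given compound in agonist mode; intracellular calcium fluorescence read kinetically at 1 s intervals. Fifteen concentrations, three independent runs.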

[12] = cAMP Responsive Elements (CRE) small molecule agonists, cell-based qHTS assay (AID 1963590)
Outline: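 CRE-bla HEK 293T cells in DMEM with 10% dialyzed FBS, NEAA, pyruvate and 25 mM HEPES were plated 18 h at 37 C/5% CO2, then exposed to compounds in DMSO for 3 h before LiveBLAzer B/G FRET substrate addition.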

[13] = cAMP Responsive Elements (CRE) small molecule antagonists, cell-based qHTS assay (AID 1963591; active = well fitted inhibition curve with a large enough effect in the signal ratio in the repeat runs, not every such curve was filed as active; the % refers to the signal ratio)
Outline: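 CRE-bla HEK293T cells were plated 18 h at 37 °C/5% CO2, pinned with compound in DMSO, then stimulated with NKH477 at 0.25 uM final for 3 h. LiveBLAzer B/G FRET substrate was added and plates incubated 2 h at room temperature.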

[14] = target: Beta-2 adrenergic receptor (Homo sapiens) (UniProt P07550); test: Adrenergic beta2 receptor (ADRB2) small molecule antagonists, cell-based qHTS assay (AID 1963592); also: nearly all actives have a fitted effect of over 50% in size; also: potency is read from the fitted curve at half-maximal effect
Outline: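 Cells (CHO, stable ADRB2 overexpression) incubated 18-20hr at 37C; compounds added from DMSO; agonist mix (1nM isoproterenol, 100uM IBMX, 25uM Ro-20-1724) added; 0.5hr RT; d2-cAMP and anti-cAMP-cryptate added; 1hr RT; 665/615 nm read.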

[15] = target: Beta-2 adrenergic receptor (Homo sapiens) (UniProt P07550); test: Adrenergic beta2 receptor (ADRB2) small molecule agonists, cell-based qHTS assay (AID 1963593);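 also: CHO cells stably overexpressing human ADRB2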
Outline: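 CHO cells stably over-expressing ADRB2 were plated overnight at 37C, then dosed with compounds plus a stimulation mix containing 100uM IBMX and 25uM Ro-20-1724 for 0.5hr at room temperature. cAMP was measured by HTRF competition, 1hr.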

[16] = target: D(2) dopamine receptor (Homo sapiens) (UniProt P14416); test: Dopamine D2 receptor (DRD2) small molecule agonists, cell-based qHTS assay (AID 1963594); also: nearly all actives have a fitted effect of over 35% in size
Outline: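 HEK293 cells stably expressing human DRD2, pre-treated with PDE inhibitor Ro20-1724 (0.1 mM final) and compound 10 min at room temperature, then stimulated with NKH477 (200nM […]) for 30 min. cAMP read by HTRF (665/620 nm).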

[17] = target: D(2) dopamine receptor (Homo sapiens) (UniProt P14416); test: Dopamine D2 receptor (DRD2) small molecule antagonists, cell-based qHTS assay (AID 1963595; active = well fitted inhibition curve with a large enough effect in the signal ratio in the repeat runs, with a control signal flat; the % refers to the signal ratio)
Outline: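 Stable D2 receptor HEK293 line, 24 h after seeding. Compound preincubated 10 min, then quinpirole (12 nM) with forskolin analogue NKH477 (200 nM), 30 min, room temperature. Detection by time-resolved FRET of cAMP.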

[18] = p53 small molecule agonists, cell-based qHTS assay: qHTS cell viability counter screen (AID 1963581); also: nearly all actives have a fitted effect of over 45% in size
Outline: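 p53RE-bla HCT-116 cells were exposed to compounds for 16 h at 37 C; after the beta-lactamase FRET read in the same wells, CellTiter-Glo was added and luminescence (intracellular ATP) read after 30 min at room temperature.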

[19] = p53 small molecule agonists, cell-based qHTS assay with rat liver microsomes (AID 1963578)
Outline: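 Agonist mode in p53RE-bla reporter cells, with compounds co-incubated 16 h at 37 C alongside 0.5 mg/mL rat liver microsomes and 0.5 mg/mL NADPH (final), followed by a 2 h LiveBLAzer detection step.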

[20] = p53 small molecule agonists, cell-based qHTS assay (AID 1963582; active = well fitted activation curve with a large enough effect in the signal ratio in the repeat runs, not every such curve was filed as active; the % refers to the signal ratio)
Outline: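 p53RE-bla beta-lactamase reporter cells rested 5 h at 37 C/5% CO2, then received compounds in DMSO by pin transfer and were incubated 16 h at 37 C. LiveBLAzer B/G FRET substrate was loaded for 2 h at room temperature before fluorescence reading.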

Chain of KiSS-1 receptor (Homo sapiens) (Q969F8 whole entry, looked up): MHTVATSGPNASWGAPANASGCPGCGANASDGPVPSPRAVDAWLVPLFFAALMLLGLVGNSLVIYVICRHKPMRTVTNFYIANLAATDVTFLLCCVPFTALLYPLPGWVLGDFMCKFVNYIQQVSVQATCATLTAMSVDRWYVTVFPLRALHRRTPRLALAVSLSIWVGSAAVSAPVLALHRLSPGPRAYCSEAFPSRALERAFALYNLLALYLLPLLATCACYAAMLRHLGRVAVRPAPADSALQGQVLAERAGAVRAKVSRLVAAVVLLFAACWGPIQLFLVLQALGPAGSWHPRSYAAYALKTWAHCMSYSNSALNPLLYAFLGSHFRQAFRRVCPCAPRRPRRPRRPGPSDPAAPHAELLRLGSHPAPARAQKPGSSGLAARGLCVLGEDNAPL
Chain of Beta-2 adrenergic receptor (Homo sapiens) (P07550 whole entry, looked up): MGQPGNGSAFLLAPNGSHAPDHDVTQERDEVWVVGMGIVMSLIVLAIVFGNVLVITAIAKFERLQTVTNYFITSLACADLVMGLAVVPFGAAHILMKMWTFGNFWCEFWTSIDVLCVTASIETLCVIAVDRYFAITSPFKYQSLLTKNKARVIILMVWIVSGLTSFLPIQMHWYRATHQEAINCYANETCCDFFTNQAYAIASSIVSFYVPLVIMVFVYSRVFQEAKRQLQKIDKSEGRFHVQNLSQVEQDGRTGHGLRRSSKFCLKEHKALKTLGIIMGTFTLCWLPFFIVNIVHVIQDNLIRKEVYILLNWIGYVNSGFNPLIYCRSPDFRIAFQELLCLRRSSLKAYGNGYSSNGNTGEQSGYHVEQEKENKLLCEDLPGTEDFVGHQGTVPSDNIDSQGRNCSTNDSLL
Chain of Muscarinic acetylcholine receptor M1 (Homo sapiens) (P11229 whole entry, looked up): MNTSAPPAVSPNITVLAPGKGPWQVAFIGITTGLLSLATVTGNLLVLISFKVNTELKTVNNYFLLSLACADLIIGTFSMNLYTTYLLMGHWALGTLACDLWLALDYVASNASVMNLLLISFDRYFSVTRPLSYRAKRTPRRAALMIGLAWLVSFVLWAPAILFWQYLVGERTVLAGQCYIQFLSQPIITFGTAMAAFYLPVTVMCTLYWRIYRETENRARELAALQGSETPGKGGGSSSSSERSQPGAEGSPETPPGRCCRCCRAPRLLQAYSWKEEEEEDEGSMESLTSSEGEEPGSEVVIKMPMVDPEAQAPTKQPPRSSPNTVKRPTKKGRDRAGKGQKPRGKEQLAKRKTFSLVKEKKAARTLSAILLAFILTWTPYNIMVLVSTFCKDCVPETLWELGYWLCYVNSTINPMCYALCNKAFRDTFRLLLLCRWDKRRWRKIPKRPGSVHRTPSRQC
Chain of 5-hydroxytryptamine receptor 2A (Homo sapiens) (P28223 whole entry, looked up): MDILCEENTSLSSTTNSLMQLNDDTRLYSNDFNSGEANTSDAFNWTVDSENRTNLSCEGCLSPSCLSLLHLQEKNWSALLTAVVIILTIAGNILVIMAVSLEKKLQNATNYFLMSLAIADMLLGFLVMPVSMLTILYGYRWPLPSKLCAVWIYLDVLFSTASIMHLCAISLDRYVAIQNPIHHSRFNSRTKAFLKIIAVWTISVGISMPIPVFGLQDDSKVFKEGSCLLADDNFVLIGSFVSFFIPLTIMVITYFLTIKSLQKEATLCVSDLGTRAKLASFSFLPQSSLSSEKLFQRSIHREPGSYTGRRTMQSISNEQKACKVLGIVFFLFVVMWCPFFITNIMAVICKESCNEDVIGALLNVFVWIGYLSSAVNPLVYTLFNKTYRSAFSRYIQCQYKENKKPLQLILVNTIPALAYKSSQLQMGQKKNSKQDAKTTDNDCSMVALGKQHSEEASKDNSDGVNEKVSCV
Chain of Gonadotropin-releasing hormone receptor (Homo sapiens) (P30968 whole entry, looked up): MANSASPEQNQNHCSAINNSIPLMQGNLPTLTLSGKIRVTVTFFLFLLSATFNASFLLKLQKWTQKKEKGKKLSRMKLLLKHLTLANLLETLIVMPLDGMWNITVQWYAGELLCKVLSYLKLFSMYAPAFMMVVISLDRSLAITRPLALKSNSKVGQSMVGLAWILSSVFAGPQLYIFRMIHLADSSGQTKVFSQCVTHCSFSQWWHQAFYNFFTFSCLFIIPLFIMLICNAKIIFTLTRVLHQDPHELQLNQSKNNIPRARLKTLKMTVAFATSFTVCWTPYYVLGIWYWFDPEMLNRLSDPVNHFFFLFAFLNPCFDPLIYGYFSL
Chain of D(2) dopamine receptor (Homo sapiens) (P14416 whole entry, looked up): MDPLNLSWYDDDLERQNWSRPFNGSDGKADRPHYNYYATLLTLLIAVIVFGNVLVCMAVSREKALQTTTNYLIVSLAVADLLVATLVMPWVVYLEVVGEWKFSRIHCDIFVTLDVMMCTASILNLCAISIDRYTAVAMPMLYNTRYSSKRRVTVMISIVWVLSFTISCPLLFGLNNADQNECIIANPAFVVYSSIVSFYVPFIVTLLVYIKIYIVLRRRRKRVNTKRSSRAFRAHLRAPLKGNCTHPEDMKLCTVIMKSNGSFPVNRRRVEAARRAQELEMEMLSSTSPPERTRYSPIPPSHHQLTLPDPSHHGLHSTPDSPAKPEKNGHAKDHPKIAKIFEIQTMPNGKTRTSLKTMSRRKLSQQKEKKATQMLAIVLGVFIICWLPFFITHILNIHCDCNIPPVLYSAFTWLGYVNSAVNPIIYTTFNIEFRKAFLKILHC

| SMILES | Potency [1] | Potency [2] | Potency [3] | Potency [4] | Potency [5] | Potency [6] | Potency [7] | Potency [8] | Potency [9] | Potency [10] | Potency [11] | Potency [12] | Potency [13] | Potency [14] | Potency [15] | Potency [16] | Potency [17] | Potency [18] | Potency [19] | Potency [20] |
| --- | --- | --- | --- | --- | --- | --- | --- | --- | --- | --- | --- | --- | --- | --- | --- | --- | --- | --- | --- | --- |
| CCC[N+]1(C)CCCC1 | inactive | inactive | inactive | inactive | inactive | inactive | inactive | inactive | inactive | inactive | inactive and 24.3 µM (active) and 21.9 µM (active) | inactive | inactive | inactive | inactive | inactive | inactive | – | – | – |
| CN1C(=O)CCS(=O)(=O)C1c1ccc(Cl)cc1 (stereo unspecified) | inactive | inactive | inactive | inactive | inactive | inactive | – | inactive | inactive | inactive | inactive | inactive | inactive | inactive | inactive | inactive | – | inactive | – | – |
| COc1ccc(N)cc1N | inactive | 25.1 µM (active) and 33 µM (active) | inactive | inactive | inactive | inactive | – | inactive | 22.6 µM (active) and inactive | inactive | inactive | – | inactive | – | inactive | inactive | inactive | inactive | – | – |
| CCC1(c2ccc(N)cc2)CCC(=O)NC1=O (stereo unspecified) | inactive | inactive | inactive | inactive | inactive | inactive | – | – | – | – | – | inactive | inactive | inactive | inactive | inactive | inactive | inactive | – | – |
| CCC(C)(CC)c1cc(NC(=O)c2c(OC)cccc2OC)on1 | inactive | inactive | inactive | inactive | inactive | – | inactive | inactive | inactive | inactive | inactive | – | inactive | inactive | – | inactive | inactive | inactive | – | – |
| CCNc1nc(Cl)nc(NCC)n1 | inactive | inactive | inactive | inactive | – | inactive | inactive | – | inactive | inactive | – | inactive | inactive | inactive | inactive | inactive | – | inactive | inactive | – |
| CCCC[N+]1(C)CCCCC1 | inactive | inactive | inactive | inactive | inactive | inactive | inactive | inactive | inactive | inactive | inactive | inactive | inactive | inactive | inactive | inactive | inactive | – | – | – |
| CCOC(=O)C(O)(c1ccc(Cl)cc1)c1ccc(Cl)cc1 | 61.8 µM (active) | inactive | inactive | inactive | – | inactive | inactive | 33.8 µM (active) and inactive | 6.99 µM (active) and inactive | 8.48 µM (active) | inactive | – | – | 69.3 µM (active) and inactive | – | inactive | – | inactive | inactive | – |
| COC(=O)c1ccc(CBr)cc1 | inactive | 6.19 µM (active) | inactive | inactive | – | inactive | inactive | inactive | inactive | inactive | inactive | inactive | inactive | inactive | inactive | – | inactive | inactive | inactive | inactive |
| Nc1ncc([N+](=O)[O-])s1 | inactive | inactive | inactive | inactive | – | inactive | – | inactive | inactive | inactive | inactive | inactive | inactive | inactive | inactive | inactive | inactive | inactive | inactive | inactive |
| CCCCON=O | inactive | inactive | inactive | inactive | – | inactive | inactive | inactive | inactive | inactive | inactive | inactive | inactive | inactive | – | inactive | inactive | inactive | inactive | inactive |
| CCCCCCCCCCCOC(=O)c1ccccc1C(=O)OCCCCCCCCCCC | inactive | inactive | inactive | inactive | – | inactive | inactive | inactive | inactive | inactive | inactive | inactive | inactive | inactive | inactive | inactive | inactive | inactive | inactive | inactive |
| N#Cc1cccnc1 | inactive | inactive | inactive | inactive | inactive | – | inactive | inactive | inactive | inactive | inactive | inactive | inactive | inactive | – | – | inactive | inactive | – | – |
| O=C(O)C(Cl)(Cl)Br | inactive | inactive | inactive | inactive | – | inactive | inactive | inactive | inactive | inactive | inactive | inactive | inactive | inactive | inactive | inactive | inactive | inactive | inactive | inactive |
| O=C(O)COc1cc(Cl)c(Cl)cc1Cl | inactive | inactive | inactive | inactive | inactive | inactive | – | inactive | inactive | inactive | inactive | – | – | – | – | – | inactive | inactive | – | – |
